Data from PubChem BioAssay (NCATS).
Results filed as inconclusive are left out. Calls of active or inactive are those of the source. Calls follow the shape of the dose curve; as a rule, active = well fitted curve in the direction sought with a large enough effect; inconclusive = small, poorly fitted or top-dose-only effect, or another doubt; inactive = no such curve, though single readings can be large; an effect the other way counts as inactive or inconclusive.

Key:
[1] = SW1088 Cancer Cell Toxicity qHTS against the NCATS CANVASS Library (AID 1347350); also: nearly all actives have a fitted effect of over 75% in size; also: potency is read from the fitted curve at half-maximal effect
Summary of the method: (§1)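 Step one: seed 1000 cells per well. Step two: incubate 4 h. Step three: add test compounds in 11 concentrations. Step four: culture 72 h, then add CellTiter-Glo and record luminescence after 15min.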

[2] = A2780 Cisplatin Sensitive Ovarian Cancer Cell Toxicity qHTS against the NCATS CANVASS Library (AID 1347353); also: nearly all actives have a fitted effect of over 60% in size; also: potency is read from the fitted curve at half-maximal effect
Summary of the method: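 750 cells/well, 4 h settle; 11-pt cpd titration; 72 h, 37 °C, 5% CO2; ATPLite 10 min RT; luminescence read.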

[3] = HEK-293 Cancer Cell Toxicity qHTS against the NCATS CANVASS Library (AID 1347355); also: nearly all actives have a fitted effect of over 65% in size; also: potency is read from the fitted curve at half-maximal effect
Summary of the method: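 1000 cells/well, 4 h pre-incubation 37 °C/5% CO2; 11-pnt titration; 72 h; CellTiter-Glo 15 min RT, luminescence.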

[4] = KB-8-5-11 Cancer Cell Toxicity qHTS against the NCATS CANVASS Library (AID 1347364); also: nearly all actives have a fitted effect of over 75% in size; also: potency is read from the fitted curve at half-maximal effect
Summary of the method: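 CellTiter-Glo luminescence after 72 h exposure; 500 KB-8-5-11 cells/well, DMEM/10% FBS, 37C, 5% CO2; compounds in 11-pt qHTS. Follow-up confirmation included medium with 1uM tariquidar.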

[5] = J3T Cancer Cell Toxicity qHTS against the NCATS CANVASS Library (AID 1347371);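 also: J3T is a canine glioma cancer cell line seeded at 500 cells per well; series mostly up to about 46 µM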
Summary of the method: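 Dog glioma J3T, 500 cells/well; cpd 11-pt qHTS; 72 hr, 37C/5% CO2; CellTiterGlo ATP luminescence readout.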

[6] = 10-beta competent E. coli microbial cell viability qHTS against the NCATS CANVASS Library (AID 1347376); also: series mostly up to about 46 µM
Summary of the method: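 Luminescence from BacTiter-Glo ATP detection served as the viability read-out; bacteria (0.2 OD) had been incubated overnight at 37C with pin-transferred compounds at 11 concentrations.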

[7] = Inflammasome Signaling qHTS Counterscreen: IL-1-beta AlphaLISA counterscreen against the NCATS CANVASS Library (AID 1347381);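 also: cell-free check with purified IL-1β in medium and no THP-1 cells; series mostly up to about 57 µM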
Summary of the method: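 Here, no cellular stimulation occurs; compounds in an 11-point series meet 4 pg purified IL-1-beta directly. Bead-based AlphaLISA detection follows (1 h acceptor/antibody, then 30 min donor, dark, room temperature), with excitation at 680 nm.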

[8] = Cytotoxicity qHTS for assessment of Hepg2 cells membrane integrity screened against the NCATS CANVASS Library (AID 1347387)
Summary of the method: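 LDH release read by fluorescence (560 nm ex/590 nm em) after CytoTox-ONE addition and 10 min RT; signal tracks lysed cells. HepG2, 2000 cells/well, plated overnight; compound 5 hr, 37C, 5% CO2, final 0.59 nM - 46 uM, 11 points.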

[9] = qHTS for inhibitors of ER calcium dysfunction: SERCaMP assay screened against the NCATS CANVASS Library (AID 1347393); also: nearly all actives have a fitted effect of over 40% in size; also: potency is read from the fitted curve at half-maximal effect
Summary of the method: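 Thapsigargin-induced ER calcium depletion drives GLuc-SERCaMP secretion from SH-SY5Y cells; compounds given 16 h beforehand were scored by lowered coelenterazine luminescence after 4 h challenge.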

[10] = OV-KATE Cancer Cell Toxicity qHTS against the NCATS CANVASS Library (AID 1347345); also: potency is read from the fitted curve at half-maximal effect
Summary of the method: as §1

[11] = system: NAD(P)H diaphorase (Clostridium kluyveri); assay: Diaphorse counterscreen qHTS: Assay Interference Panel against the NCATS CANVASS Library (AID 1347362)
Summary of the method: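 Counterscreen for coupling-enzyme interference: resorufin fluorescence from resazurin/NADH turnover, read after 5 min at room temperature. Compounds were tested over an 11-point series after 15 min dark preincubation with diaphorase in PBS-Tween.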

[12] = qHTS for ATAD5 Antagonist screened against the NCATS CANVASS Library (AID 1347370); also: nearly all actives have a fitted effect of over 65% in size; also: potency is read from the fitted curve at half-maximal effect
Summary of the method: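 HEK293T-ATAD5 luc reporter, 2000 cells/well; 5hr attach; cpd + 10 uM 5-FUrd; 16hr 37C, 5% CO2. Readouts: CellTiter-Fluor fluorescence (1hr), then Amplite luciferase luminescence (30min RT).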

[13] = qHTS for Hypoxia signaling pathway (HIF-1) antagonists against the NCATS CANVASS Library (AID 1347374); also: nearly all actives have a fitted effect of over 60% in size; also: potency is read from the fitted curve at half-maximal effect
Summary of the method: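 Beta-lactamase reporter under HRE control in ME-180 cells; CoCl2 stimulus (60 uM solution as added), compounds 11-pt qHTS, 17 h 37C. CCF4 dye 2 h RT, 460/530 nm emission. CellTiter-Glo viability in same wells.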

[14] = qHTS for Activators of p53 Stress Response Pathway screened against the NCATS CANVASS Library (AID 1347388); also: potency is read from the fitted curve at half-maximal effect
Summary of the method: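 Beta-lactamase reporter driven by p53 response elements in HCT-116 cells, read as the 460 nm/530 nm emission ratio after CCF4 loading, following 16 h of exposure to an 11-point series. Cell viability was measured in the same wells by CellTiter-Glo luminescence.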

[15] = qHTS assay for small molecule disruptors of mitochondrial membrane potential screened against the NCATS CANVASS Library (AID 1347389); also: series mostly up to about 46 µM; nearly all actives have a fitted effect of over 60% in size
Summary of the method: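 Red/green fluorescence ratio read-out: J-aggregates ex 540/em 590 nm, monomers ex 490/em 535 nm. HepG2, 1 hr compound treatment, then 30 min Mito-MPS dye at 37C. 11-pt qHTS concentration series.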

[16] = qHTS for activators of Nrf2/ARE signaling pathway screened against the NCATS CANVASS Library (AID 1347391); also: nearly all actives have a fitted effect of over 60% in size; also: potency is read from the fitted curve at half-maximal effect
Summary of the method: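 HepG2 ARE-bla; cpd 11-pt qHTS, 16 h 37C/5% CO2; CCF4 substrate 2 h RT; read ex 405 / em 460 + 530 nm. Viability by CellTiter-Glo luminescence, 30 min RT.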

[17] = qHTS for inhibitors of Wild type Zika virus screened against the NCATS CANVASS Library (AID 1347396);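 also: ATP luminescence of surviving cells so rescue from viral cell killing; series mostly up to about 46 µM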
Summary of the method: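 Luminescent CellTiter Glo read-out of virus-induced cytotoxicity, 72 h post-infection, in Vero 766 cells. Compounds were tested at 11 concentrations; uninfected, vehicle-treated wells defined 100% inhibition.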

[18] = molecular target: Luciferin 4-monooxygenase (Photinus pyralis) (UniProt P08659); assay: Firefly luciferase counterscreen qHTS: Assay Interference Panel against the NCATS CANVASS Library (AID 1347363); also: series mostly up to about 57 µM
Sequence of Luciferin 4-monooxygenase (Photinus pyralis) (P08659 whole entry, looked up): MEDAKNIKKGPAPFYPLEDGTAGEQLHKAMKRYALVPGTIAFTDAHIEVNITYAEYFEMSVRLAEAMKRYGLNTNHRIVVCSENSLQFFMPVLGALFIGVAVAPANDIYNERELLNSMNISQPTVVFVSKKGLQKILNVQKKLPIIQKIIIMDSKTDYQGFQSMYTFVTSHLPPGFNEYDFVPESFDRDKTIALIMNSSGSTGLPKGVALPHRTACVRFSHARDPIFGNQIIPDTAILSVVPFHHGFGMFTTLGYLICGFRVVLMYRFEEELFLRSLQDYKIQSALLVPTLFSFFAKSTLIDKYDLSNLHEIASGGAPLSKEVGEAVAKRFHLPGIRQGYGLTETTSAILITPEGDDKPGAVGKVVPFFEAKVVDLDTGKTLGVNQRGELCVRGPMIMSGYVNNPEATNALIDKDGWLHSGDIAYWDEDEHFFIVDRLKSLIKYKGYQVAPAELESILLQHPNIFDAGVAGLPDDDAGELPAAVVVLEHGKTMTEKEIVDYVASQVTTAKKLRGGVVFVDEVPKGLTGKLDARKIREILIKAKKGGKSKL
Summary of the method: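 Luminescence inhibition readout: compounds (11-point qHTS) sat 15 min at room temperature with substrate mix (0.013 mM luciferin and ATP), then firefly luciferase was added and signal read 5 min later.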

[19] = Redox Reaction Profiling qHTS: Assay Interference Panel against the NCATS CANVASS Library (AID 1347401); also: potency is read from the fitted curve at half-maximal effect
Summary of the method: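 Redox-cycling liability assessed as DTT-driven conversion of resazurin (5 uM, with 200 uM DTT, HEPES pH 7.3) to fluorescent resorufin. Fluorescence at 525/598 nm measured initially and after 15 min dark incubation.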

[20] = NCATS anti-infectives library activity on HEK293 viability as a counter-qHTS vs the C. elegans viability qHTS (AID 1745854); also: potency is read from the fitted curve at half-maximal effect
Summary of the method: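 CellTiter-Glo luminescence, read on a CCD imager, scored viability of HEK293 cells after 24 hr compound exposure at 37C. Library tested in several concentrations, 1:5 steps, up to 41.7 uM; digitonin served as control.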

Measured: Potency

CC[C@H]1[C@@H](C)[C@@H](c2cc(OC)c(OC)cc2OC)[C@H](C)[C@@H](c2cc(OC)c(OC)cc2OC)[C@@]12C=C(OC)C(=O)C=C2OC
active: [1] 11.9 µM | [2] 9.35 µM | [3] 14.8 µM | [4] 29.6 µM | [9] 0.86 µM
inactive: [5] | [6] | [7] | [8]

C/C(=C\[C@@H](C)CC/C=C/CC/C=C/C(=O)O)[C@H](O)[C@H](C)C(=O)CCCC1CC(=O)NC(=O)C1
not listed: [7] | [18] | [19] | [20]
inactive: all other assays above

COc1ccc([C@@H]2c3cc4c(cc3C[C@H](C)C2C)OCO4)cc1OC (stereo partly drawn)
active: [2] 10.5 µM | [4] 3.72 µM | [14] 7.41 µM
not listed: [1] | [3] | [12] | [13] | [15] | [20]
inactive: all other assays above

COc1ccc([C@@H]2c3cc4c(cc3C(=O)[C@H](C)C2C)OCO4)cc1OC (stereo partly drawn)
active: [3] 18.7 µM | [4] 16.6 µM | [12] 16.6 µM | [14] 11.7 µM
not listed: [2] | [8] | [11] | [16] | [20]
inactive: all other assays above

C[C@H](c1cnc(N)[nH]1)c1ccc(O)c2[nH]cc(-c3cnc(-c4c[nH]c5ccccc45)c(=O)[nH]3)c12
inactive: [10] | [1] | [2] | [4] | [12] | [5] | [8] | [16] | [17]

O[C@H]1C=C2[C@H]3CN(Cc4cc5c(cc43)OCO5)[C@H]2C[C@@H]1O
active: [2] 9.35 µM | [3] 5.26 µM | [4] 10.5 µM | [13] 13.3 µM
not listed: [5] | [6] | [10] | [12] | [20]
inactive: all other assays above

C/C(=C\[C@H](C)C(=O)/C=C/CC1CC(=O)NC(=O)C1)[C@@H]1OC(=O)CCCC/C=C/[C@H](O)[C@@H](O)[C@@H]1C
active: [2] 10.5 µM | [3] 23.5 µM | [12] 23.4 µM | [13] 11.8 µM | [16] 4.67 µM | [9] 19.3 µM | [19] 24.1 µM
not listed: [5] | [6] | [10] | [20]
inactive: all other assays above

C=C1C[C@H]2O[C@@H]3[C@@H]4[C@H](CC[C@@](C)(O)[C@@H]42)[C@H](C)COC3(C)[C@@H](OC(=O)CCCCCCC)CC1=O (stereo partly drawn)
active: [10] 21.1 µM | [1] 8.41 µM | [2] 13.2 µM | [3] 14.8 µM
inactive: [11] | [18] | [6] | [7] | [8] | [16] | [19]

C[C@H](CCC(O)C(C)(O)CO)[C@@]1(O)CC[C@@]2(C)C3=C(CC[C@@]21C)[C@@]1(C)CCC(OC(=O)CCC(=O)O)C(C)(C)[C@@H]1CC3 (stereo partly drawn)
active: [13] 14.9 µM
inactive: [10] | [2] | [3] | [11] | [18] | [4] | [12] | [5] | [14] | [9]

C=C[C@@](C)(O)CC[C@@H]1[C@@]2(C)CCCC(C)(C)[C@@H]2CC[C@@]1(C)O
not listed: [1] | [3] | [4] | [9] | [19] | [20]
inactive: all other assays above

COc1cc(C2C3=C(Cc4cc5c(cc42)OCO5)C(=O)OC3)cc(OC)c1OC (stereo not drawn)
active: [2] 0.0833 µM | [3] 0.059 µM | [4] 0.105 µM
not listed: [5] | [16] | [20]
inactive: all other assays above

C=C[C@]1(C)CC[C@@H]([C@H](C)C(=O)/C=C/C(C)(C)O)O1
active: [16] 16.6 µM
not listed: [2] | [3] | [5] | [7] | [9] | [12] | [19] | [20]
inactive: all other assays above

O=C1CCC(=O)N(O)CCCCCNC(=O)CCC(=O)N(O)CCCCCNC(=O)CCC(=O)N(O)CCCCCN1
active: [2] 26.4 µM
not listed: [3] | [6] | [10] | [18] | [20]
inactive: all other assays above

C=CC(=O)N1CC/C(=C\c2ccc(F)c([N+](=O)[O-])c2)C(=O)/C(=C/c2ccc(F)c([N+](=O)[O-])c2)C1
active: [20] 1.78 µM

COc1ccc(C(=O)N2CCN(c3ccc4c(c3)CCC(=O)N4)CC2)cc1OC
inactive: [20]

COC(=O)C1=C(C)NC(c2ncc(F)cc2F)=N[C@H]1c1ccc(F)cc1Cl
inactive: [20]

Cc1ccc(-c2ccc(C)cn2)nc1
inactive: [20]

CC(C)=CCC[C@](C)(O[C@@H]1O[C@H](CO[C@@H]2O[C@H](CO)[C@@H](O)[C@H](O)[C@H]2O)[C@@H](O)[C@H](O)[C@H]1O)[C@H]1CC[C@]2(C)[C@@H]1[C@H](O)C[C@@H]1[C@@]3(C)CC[C@H](O[C@@H]4O[C@H](CO)[C@@H](O)[C@H](O)[C@H]4O[C@@H]4O[C@H](CO)[C@@H](O)[C@H](O)[C@H]4O)C(C)(C)[C@@H]3CC[C@]12C
inactive: [20]

Cc1c(-c2cnccn2)ssc1=S
inactive: [20]

NC1=N[C@@]2(c3cc(NC(=O)c4ccc(F)cn4)ccc3F)COC[C@H]2CS1
inactive: [20]

Cc1c(-c2ccc(-c3ccccc3F)cc2)nc2ccc(F)cc2c1C(=O)O
inactive: [20]

CNC(=O)[C@@H](NC(=O)[C@H](CC(C)C)[C@H](O)C(=O)NO)C(C)(C)C
inactive: [20]

c1ccc(CNCc2ccc(CN3CCCNCCNCCCNCC3)cc2)nc1
inactive: [20]

COC[C@@H](c1ccc(C(F)(F)F)cc1)N1CCN(C2(C)CCN(C(=O)c3c(C)ncnc3C)CC2)C[C@@H]1C
inactive: [20]

COc1ccnc2[nH]cc(C(=O)C(=O)N3CCN(C(=O)c4ccccc4)C[C@H]3C)c12
inactive: [20]

C[C@]12CCC3[C@@H](CC[C@H]4NC(=O)C=C[C@]34C)[C@@H]1CC[C@@H]2C(=O)Nc1cc(C(F)(F)F)ccc1C(F)(F)F (stereo partly drawn)
inactive: [20]

CC(=O)O/N=C1\C(=O)N(Cc2cc(Cl)ccc2Cl)c2ccc(Cl)cc21
inactive: [20]

Cc1cccc(/C=N/Nc2cc(N3CCOCC3)nc(OCCc3ccccn3)n2)c1
inactive: [20]

CC#Cc1cncc(-c2ccc3c(c2)[C@@]2(N=C(C)C(N)=N2)C2(CCC(OC)CC2)C3)c1 (stereo partly drawn)
inactive: [20]

Cn1cc(/C=C/C(=O)c2cccc(F)c2)cc1/C=C/C(=O)NO
inactive: [20]

CN1C(N)=N[C@](C)(c2cc(NC(=O)c3ccc(F)cn3)ccc2F)CS1(=O)=O
inactive: [20]

O=c1[nH]nc2c3c(cccc13)NC(CN1Cc3ccccc3C1)=N2
inactive: [20]
